From PubChem BioAssay
An excerpt weighted towards active compounds, which were near 2.9% of everything screened.
Mtb BioA inh: blocks M. tuberculosis BioA enzyme activity. purified M. tuberculosis BioA enzyme, plate reader. inhibition, % at 9.99 µM. 0.096% of 360,000 active; in the data active = inhibition above about 40%
Mtb hypoxia inh: Mtb hypoxia fluorescent reporter inhibition; 0.1% of 300,000 active; M. tuberculosis hypoxia-regulated fluorescent reporter, fluorescence; fluorescence inhibition, % (no concentration beside the values); in the data active = fluorescence inhibition mostly above about 23%, no sharp cut-off; inactive = mostly below about 17%
GDH-TPI counter-1: GDH-TPI coupled enzyme inhibition counter-screen; GDH-TPI coupled enzyme counterscreen, NADH absorbance; AID 588335; 1.2% of 360,000 active; inhibition, % at 4.8 µM; in the data active = inhibition above about 30%;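 also: 0% = DMSO wells and 100% = wells lacking the enzyme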
FadD28 FP inh: blocks FadD28 binding to the bisubstrate probe; fluorescence polarization; inhibition, % at 12.5 µM; 0.22% of 360,000 active; in the data active = inhibition above about 8.5%, passing the limit was not always enough
Mtb FBA inh: Mtb fructose-bisphosphate aldolase inhibition; 2.3% of 360,000 active; purified M. tuberculosis FBA, fluorescence read-out; inhibition, % at 1 µM; AID 588726; P9WQA3;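 also: 0% = vehicle and 100% = reference inhibitor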
Target sequence (P9WQA3 whole entry, looked up): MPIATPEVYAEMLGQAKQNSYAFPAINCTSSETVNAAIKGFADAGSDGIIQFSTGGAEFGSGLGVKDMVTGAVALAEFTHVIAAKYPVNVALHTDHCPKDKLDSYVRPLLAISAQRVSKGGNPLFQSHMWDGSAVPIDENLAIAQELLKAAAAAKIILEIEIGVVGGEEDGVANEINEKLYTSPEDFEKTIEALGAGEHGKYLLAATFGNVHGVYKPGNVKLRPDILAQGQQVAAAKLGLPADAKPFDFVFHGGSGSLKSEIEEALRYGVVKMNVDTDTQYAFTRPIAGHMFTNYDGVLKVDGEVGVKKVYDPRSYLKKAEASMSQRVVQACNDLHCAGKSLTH
Mtb FBA inh conf: confirmation of M. tuberculosis fructose-bisphosphate aldolase inhibitors | shares compounds with Mtb FBA inh | purified M. tuberculosis FBA, fluorescence read-out | inhibition, % at 1 µM | 78% of 5,600 active | AID 651616;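 also: 0% = vehicle wells and 100% = reference inhibitor wells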
GDH-TPI counter-2: counter-screen for M. tuberculosis FBA inhibitors: GDH-TPI coupled enzyme inhibition. shares compounds with Mtb FBA inh. GDH-TPI coupled enzyme counterscreen, fluorescence. inhibition, % at 1 µM. 81% of 5,600 active. AID 652141; in the data active = inhibition above about 10%
The depositor's hits bear a star; x = no result shown; + = active, no number. Rule as the data show it, unless noted: active = inhibition above about 27%; inactive = the rest.

SMILES	Mtb BioA inh	Mtb hypoxia inh	GDH-TPI counter-1	FadD28 FP inh	Mtb FBA inh	Mtb FBA inh conf	GDH-TPI counter-2
COc1cc(C=NO)cc(Br)c1OS(=O)(=O)c1ccc(C)cc1	x	4	x	x	x	x	x
Cc1ccc2oc(=O)cc(CN3CC(C)OC(C)C3)c2c1 (stereo not given)	0	1	10	0	-2	x	x
CCOC(=O)N1CCN(C(=O)CCSc2ccc(C)cc2)CC1	1	x	8	-1	-6	x	x
O=C(O)c1cccc(Nc2ncnc3ccccc23)c1	-1	3	14	-3	49*	83*	78*
COCCNC(=O)/C(C#N)=C/c1cc(C)n(C2CCCCC2)c1C	x	4	30	-1	0	x	x
CCCCS(=O)(=O)Nc1ccc2ncn(C)c(=O)c2c1	0	16	1	-4	35*	-3	-5
O=S(=O)(NCc1ccc(F)cc1)c1ccc(-c2cnc(C3CC3)o2)cc1	-2	-8	15	0	29*	19	16*
Cc1noc(C)c1S(=O)(=O)Nc1ccc2c(c1)C(=O)N([C@@H](C)CO)C[C@@H](C)[C@H](CN(C)C(=O)Cc1ccccc1)OCCCC[C@@H](C)O2	-1	x	x	x	x	x	x
CCCc1cc2c(=O)n(NC(=O)c3nn(C)cc3[N+](=O)[O-])c(C)nc2s1	x	-2	10	-6	-3	x	x
CCOC(=O)N1CCC(NC(=O)CCN2C(=O)C3C4C=CC(C4)C3C2=O)CC1 (stereo not given)	-2	x	-5	-1	84*	+	+
COc1ccc(-c2cc(=O)c3ccccc3[nH]2)cc1	3	7	11	-4	12	x	x
CC1(C)Oc2ccc3ccc(=O)oc3c2C[C@H]1O[C@@H]1O[C@H](CO)[C@@H](O)[C@H](O)[C@H]1O	-1	x	11	-1	55*	22	12*
CC(=O)Nc1ccc(-c2cn3cc(C)ccc3n2)cc1	5	8	15	-1	74*	+	145*
C[C@H](CO)N1C[C@H](C)[C@H](CN(C)S(=O)(=O)c2ccc(C#N)cc2)Oc2ncc(C#Cc3ccc(F)cc3)cc2C1=O	3	x	x	x	x	x	x
O=S(=O)(NN=C1CC(c2ccccc2)Oc2ccccc21)c1ccc(Br)cc1 (stereo not given)	x	-5	x	x	x	x	x
O=C(CS(=O)(=O)c1ccccc1)Nc1nc(-c2ccc(F)cc2)cs1	x	5	4	-3	1	x	x
COc1ccc(OC)c(C=NNC(=O)c2cc3c(OC)cccc3[nH]2)c1	x	6	x	x	x	x	x
O=C(Nc1ccc2c(c1)OCO2)C1Cc2c(-c3ccncc3)ccnc2O1 (stereo not given)	-1	x	14	-1	0	x	x
COc1ccc(OC)c2c1CC(C)(C)NC2=O	0	x	-3	2	74*	33*	32*
CC(=NNC(=O)C(=O)Nc1c(C)n(C)n(-c2ccccc2)c1=O)c1ccc(Cl)s1	x	6	x	x	x	x	x
O=C(COc1cc2oc(=O)c3c(c2cc1Cl)CCCC3)NCc1cccnc1	5	-14	0	-2	2	x	x
O=C(Nc1ccc(Br)c2ccccc12)c1ccc2ccccc2c1O	2	x	12	-3	31*	-34	-29
Cc1c(OCC(=O)N2C[C@H]3C[C@@H](C2)c2cccc(=O)n2C3)ccc2c3c(c(=O)oc12)CCCC3	0	x	17	-1	31*	+	+
CO[C@H]1CN(C)C(=O)c2ccc(NC(=O)C3CC3)cc2OC[C@@H](C)N(C(=O)CN(C)C)C[C@H]1C	-1	x	x	x	x	x	x
COC(=O)c1[nH]c2cccc(OC)c2c1NC(=O)CN1CC(C)OC(C)C1 (stereo not given)	-1	5	-2	0	11	x	x
SMILES	Mtb BioA inh	Mtb hypoxia inh	GDH-TPI counter-1	FadD28 FP inh	Mtb FBA inh	Mtb FBA inh conf	GDH-TPI counter-2
CCCC=C1CCCOC(C(=O)NCc2ccc(S(C)(=O)=O)cc2)(C(F)(F)F)C1 (stereo not given)	x	-1	x	x	x	x	x
CCCN1C[C@H](C)[C@@H](OC)CN(C)C(=O)c2ccc(NS(=O)(=O)c3cn(C)cn3)cc2OC[C@H]1C	-3	x	x	x	x	x	x
C[C@H](CO)N1C[C@H](C)[C@H](CN(C)Cc2ccc(-c3ccccc3)cc2)Oc2ccc(NC(=O)Cc3ccccc3)cc2C1=O	-3	x	x	x	x	x	x
Cc1ccc(C(=O)Nc2ccc3nccnc3c2)cc1	0	x	12	-1	37*	44*	36*
Cc1ccc2nc(-c3ccc(NC(=O)CSc4nc(N)cc(=O)[nH]4)cc3)sc2c1	-1	11	24	-6	37*	73*	42*
Cc1c(C)c2ccc(OC(C)C(=O)NC3CCN(Cc4ccccc4)CC3)cc2oc1=O (stereo not given)	1	6	-7	-3	84*	8	-3
CC1CCCCN1C(=O)COc1ccc2ccc(=O)oc2c1 (stereo not given)	x	20	5	-1	26	x	x
Clc1ccc(C[n+]2c(-c3ccccc3)cc(-c3ccccc3)cc2-c2ccccc2)cc1	31	x	15	-4	38*	22	13*
COc1cc2c(cc1OC)CN(Cc1ccc(F)cc1)CC2	0	4	1	0	43*	64*	45*
COc1ccc2cc(-c3ccon3)ccc2c1	3	2	6	-2	34*	105*	99*
Cc1c(OCC(=O)N2CCC(C(N)=O)CC2)ccc2c1oc(=O)c1ccccc12	-1	x	15	-3	28*	130*	101*
COc1cccc(N2CC(O)=C(c3nc4ccccc4c(=O)[nH]3)C2=N)c1	0	-2	33*	-2	77*	51*	50*
Cc1ccc(C)c(OCC(=O)Nc2nc3ccc([N+](=O)[O-])cc3s2)c1C	-3	0	20	1	53*	1	-1
CS(=O)(=O)Nc1ccc2c(c1)[C@H]1C[C@@H](CC(=O)N3CCCCC3)O[C@@H](CO)[C@H]1O2	-1	x	x	x	x	x	x
C[C@@H]1CN([C@H](C)CO)C(=O)c2cc(/C=C/c3ccccc3)cnc2O[C@H]1CN(C)C(=O)c1cccnc1	-2	x	x	x	x	x	x
CCN(C(=O)COC(=O)c1nccnc1N)c1cccc2ccccc12	0	3	7	-2	63*	109*	80*
O=C1C=CC(=O)N1c1ccc(-c2nc3ccccc3o2)cc1	0	x	20	-4	65*	-3	-5
COCC(=O)N1C[C@@H](C)[C@H](OC)CN(C)C(=O)c2ccc(NC(=O)c3ccc(-c4ccccc4)cc3)cc2OC[C@H]1C	-1	x	x	x	x	x	x
